Experimental data: the supplement of paper PMC8975748
Structures can show the parent of a compound that is named as a salt.

system: Saccharomyces cerevisiae BY4741 SeMeCo community; assay: z-score of subpopulation abundance vs DMSO median, subpopulation auxotrophic for M; higher = larger share of this subpopulation than in DMSO controls; conditions: 10 µM; 24 h; SM minimal medium; subpopulation (auxotrophy): M
Description: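 Fluorescent four-plasmid SeMeCo (self-establishing metabolically cooperating S. cerevisiae BY4741 community; plasmids pH-mRuby2, pL-mWasabi, pU-eCFP, pM-TagRFP657) was grown 24 h in minimal SM medium with each Selleck FDA-approved drug at 10 µM in 384-well plates. Cells were fixed and imaged by high-content confocal microscopy. For each auxotrophic subpopulation (and the prototroph), a z-score gives the deviation from the DMSO vehicle-control population median.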

Row | SMILES | z-score of subpopulation abundance
1 | C=CCN1C[C@H](C(=O)N(CCCN(C)C)C(=O)NCC)C[C@@H]2c3cccc4[nH]cc(c34)C[C@H]21 [Cabergoline] | -0.27
2 | Oc1cc(Cl)ccc1Oc1ccc(Cl)cc1Cl [Triclosan] | -4.35
3 | CN1c2ccccc2C(NCCCCCCC(=O)O)c2ccc(Cl)cc2S1(=O)=O (stereo not given) [Tianeptine sodium] | 0.9
4 | CCN(C)C(=O)Oc1cccc([C@H](C)N(C)C)c1 [Rivastigmine] | 1.32
5 | C=CC[C@]1(O)CC[C@H]2[C@@H]3CCC4=CC(=O)CCC4=C3C=C[C@@]21C [Altrenogest] | 0.62
6 | NC(=O)CN1CCCC1=O [Piracetam] | 1.48
7 | COc1ccc2c(c1)[C@]13CCCC[C@@H]1[C@H](C2)N(C)CC3 [Dextromethorphan hydrobromide hydrate] | 0.1
8 | NCCc1c[nH]c2ccc(O)cc12 [Serotonin HCl] | 0.15
9 | C[C@@H]1O[C@@H](O[C@H]2C[C@@H](O)[C@]3(CO)[C@H]4[C@H](O)C[C@]5(C)[C@@H](C6=CC(=O)OC6)CC[C@]5(O)[C@@H]4CC[C@]3(O)C2)[C@H](O)[C@H](O)[C@H]1O [Ouabain] | -0.73
10 | C[CH2][Hg][S]c1ccccc1C(=O)[O-].[Na+] [Thimerosal] | -0.95
11 | O=c1cccc2n1C[C@@H]1CNC[C@H]2C1 [Cytisine] | -0.43
12 | N#Cc1nn(-c2c(Cl)cc(C(F)(F)F)cc2Cl)c(N)c1[S+]([O-])C(F)(F)F (stereo not given) [Fipronil] | -1.13
13 | COc1ccc(C=O)cc1 [p-Anisaldehyde] | -1.36
14 | N[C@@H]1C[C@H]1c1ccccc1 [Tranylcypromine (2-PCPA) HCl] | -0.13
15 | CCCCCCCCCCCCCCCC[n+]1ccccc1 [Cetylpyridinium Chloride] | -6.34
16 | Cn1cc(C2=C(c3cn(C4CCN(Cc5ccccn5)CC4)c4ccccc34)C(=O)NC2=O)c2ccccc21 | -1.26
17 | CN(C)[C@@H]1C(=O)C(C(N)=O)=C(O)[C@@]2(O)C(=O)C3=C(O)c4c(O)cccc4[C@@](C)(O)[C@H]3[C@H](O)[C@@H]12 [Oxytetracycline (Terramycin)] | -0.79
18 | CCN(C)C(=O)Oc1cccc([C@H](C)N(C)C)c1 [Rivastigmine Tartrate] | -0.28
19 | CC(C)(O)C(Cl)(Cl)Cl [Chlorobutanol] | 0.1
20 | CN(C)[C@@H]1C(=O)C(C(N)=O)=C(O)[C@@]2(O)C(=O)C3=C(O)c4c(O)cccc4[C@@](C)(O)[C@H]3[C@H](O)[C@@H]12 [Oxytetracycline Dihydrate] | -1.02

Row | SMILES | z-score of subpopulation abundance
21 | CC(C)N(CCC(C(N)=O)(c1ccccc1)c1ccccn1)C(C)C (stereo not given) [Disopyramide] | -0.53
22 | CC(=O)O[C@H]1C[C@@H]2CC[C@@H]3[C@H](CC[C@@]4(C)[C@H]3C[C@H]([N+]3(C)CCCCC3)[C@@H]4OC(C)=O)[C@@]2(C)C[C@@H]1[N+]1(C)CCCCC1 [Pancuronium dibromide] | -1.46
23 | Oc1cccc2cccnc12 [8-Hydroxyquinoline] | 1.04
24 | COc1ccc(C(CN(C)C)C2(O)CCCCC2)cc1 (stereo not given) [Venlafaxine HCl] | 0.68
25 | CN(C)[C@@H]1C(=O)C(C(N)=O)=C(O)[C@@]2(O)C(=O)C3=C(O)c4c(O)cccc4[C@@](C)(O)[C@H]3C[C@@H]12 [Tetracycline HCl] | -0.05
26 | CCC1=C[C@H]2CN3CCc4c([nH]c5ccccc45)[C@](C(=O)OC)(C2)[C@H]13 [Catharanthine] | -0.42
27 | C[C@@H]1CC[C@H]2[C@@H](C)C(=O)O[C@@H]3O[C@@]4(C)CC[C@@H]1[C@]32OO4 [Artemisinin] | -4.51
28 | COc1ccc2c3c([nH]c2c1)C(C)=NCC3 [Harmaline] | 5.54
29 | CC1(C)SC2C(N)C(=O)N2C1C(=O)O (stereo not given) [6-Aminopenicillanic acid] | 0.22
30 | C[C@H]1O[C@H](O[C@H]2[C@H](O)[C@@H](O)[C@@H](O)[C@H](O)[C@@H]2O)[C@@H](N)C[C@@H]1NC(=N)C(=O)O [Kasugamycin hydrochloride] | -0.97
31 | Nc1ccncc1 [4-Aminopyridine] | 0.04
32 | C=C(C)[C@H]1Cc2c(ccc3c2O[C@@H]2COc4cc(OC)c(OC)cc4[C@@H]2C3=O)O1 [Rotenone (Barbasco)] | 0.37
33 | COc1ccc2[nH]cc(CCN)c2c1 [5-Methoxytryptamine] | 0.64
34 | C=C[C@H]1CN2CC[C@H]1C[C@H]2[C@H](O)c1ccnc2ccccc12 [Cinchonidine] | 0.23
35 | COc1ccc(C(CN(C)C)C2(O)CCCCC2)cc1 (stereo not given) [Venlafaxine] | -0.73
36 | CN1[C@@H]2CC[C@H]1C[C@@H](OC(=O)C(CO)c1ccccc1)C2 (stereo not given in full) [Atropine sulfate monohydrate] | -0.25
37 | CC[N+](C)(CC)CCOC(=O)C(O)(c1ccccc1)c1ccccc1 [Methylbenactyzine Bromide] | 0.22
38 | C[N+](C)(C)CCCCCCCCCC[N+](C)(C)C [Decamethonium Bromide] | -0.44
39 | O=C(O[C@H]1C[N+]2(CCCOc3ccccc3)CCC1CC2)C(O)(c1cccs1)c1cccs1 [Aclidinium Bromide] | 0.23
40 | CC[C@H]1[C@@H]2C[C@H]3[C@@H]4N(C)c5ccccc5[C@]45C[C@@H]([C@@H]2[C@H]5O)N3[C@@H]1O [Ajmaline] | 0.82
